In experiment [1] the target is Cytochrome P450 2C9 (Homo sapiens) (UniProt P11712). Briefly: Cytochrome P450 Family 2 Subfamily C Member 9 (CYP2C9) small molecule antagonists: luciferase reporter qHTS assay (AID 1671198). Also: potency is read from the fitted curve at half-maximal effect. As to activity change, negative = inhibition: series mostly up to about 120 µM. The procedure, abridged:
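Enzyme-substrate mix preincubated with compound 10 min at room temperature; reaction started with NADPH regeneration solution, 1 h 37C. Luminescent luciferin product read after 20 min detection reagent.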
On the technique in general: Reporter assays use an easily measured gene product as a stand-in for the process of interest.

The target of experiment [2] is Cytochrome P450 1A2 (Homo sapiens) (UniProt P05177). The experiment is described as follows: Cytochrome P450 Family 1 Subfamily A Member 2 (CYP1A2) small molecule antagonists: luciferase reporter qHTS assay (AID 1671199). Also: potency is read from the fitted curve at half-maximal effect. As to activity change, negative = inhibition: series mostly up to about 120 µM. In a few lines:
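Enzymatic CYP1A2 assay, human, luminescent: 10 min compound–enzyme–substrate preincubation, 1 h NADPH-dependent turnover, 20 min detection step, room temperature throughout. Reduced light indicates lower CYP1A2 activity.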

Experiment [3] concerns the target Voltage-gated inwardly rectifying potassium channel KCNH2 (Homo sapiens) (UniProt Q12809). Briefly: Human Ether-a-go-go-Related Gene (hERG) channel small molecule antagonists: fluorescence cell-based qHTS assay (AID 1671200).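 Also: hERG-expressing U2OS cells given a thallium stimulus after FluxOR II dye loading; series mostly up to about 77 µM.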 In a few lines:
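Read-out: thallium influx as a surrogate for potassium, tracked as fluorescence (480 nm ex/540 nm em) every second for 2 min after Stimulus Buffer addition in dye-loaded hERG-U2OS cells.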
(In general: The hERG channel carries a current that helps repolarise heart muscle cells.)

Experiment [4] deals with Cytochrome P450 3A4 (Homo sapiens) (UniProt P08684). Briefly: Cytochrome P450 Family 3 Subfamily A Member 4 (CYP3A4) small molecule antagonists: luciferase reporter qHTS assay (AID 1671201). Also: potency is read from the fitted curve at half-maximal effect. As to activity change, negative = inhibition: series mostly up to about 120 µM. In a few lines: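 Luminescent readout (RLU) proportional to CYP3A4 activity, from luciferin generated off a proluciferin substrate. Enzyme–substrate mix plus compound 10 min at room temp, NADPH regeneration 1 h, detection reagent 20 min.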

Where “and” joins values, the source holds several entries; their conditions need not be identical. Equal values may be shown once. Inconclusive results are not listed. A number with no mark means an inactive call. Calls of active or inactive are those of the source. Calls follow the shape of the dose curve; as a rule, active = well fitted curve in the direction sought with a large enough effect in the repeat runs; inconclusive = weak or mixed curves; inactive = no such curve, though single readings can be large; an effect the other way counts as inactive or inconclusive.
% is scaled to controls: 0 for no effect and ±100 for the full control effect.
Also: nearly all actives have a fitted effect of over 50% in size.

Sequence of Voltage-gated inwardly rectifying potassium channel KCNH2 (Homo sapiens) (Q12809 whole entry, looked up): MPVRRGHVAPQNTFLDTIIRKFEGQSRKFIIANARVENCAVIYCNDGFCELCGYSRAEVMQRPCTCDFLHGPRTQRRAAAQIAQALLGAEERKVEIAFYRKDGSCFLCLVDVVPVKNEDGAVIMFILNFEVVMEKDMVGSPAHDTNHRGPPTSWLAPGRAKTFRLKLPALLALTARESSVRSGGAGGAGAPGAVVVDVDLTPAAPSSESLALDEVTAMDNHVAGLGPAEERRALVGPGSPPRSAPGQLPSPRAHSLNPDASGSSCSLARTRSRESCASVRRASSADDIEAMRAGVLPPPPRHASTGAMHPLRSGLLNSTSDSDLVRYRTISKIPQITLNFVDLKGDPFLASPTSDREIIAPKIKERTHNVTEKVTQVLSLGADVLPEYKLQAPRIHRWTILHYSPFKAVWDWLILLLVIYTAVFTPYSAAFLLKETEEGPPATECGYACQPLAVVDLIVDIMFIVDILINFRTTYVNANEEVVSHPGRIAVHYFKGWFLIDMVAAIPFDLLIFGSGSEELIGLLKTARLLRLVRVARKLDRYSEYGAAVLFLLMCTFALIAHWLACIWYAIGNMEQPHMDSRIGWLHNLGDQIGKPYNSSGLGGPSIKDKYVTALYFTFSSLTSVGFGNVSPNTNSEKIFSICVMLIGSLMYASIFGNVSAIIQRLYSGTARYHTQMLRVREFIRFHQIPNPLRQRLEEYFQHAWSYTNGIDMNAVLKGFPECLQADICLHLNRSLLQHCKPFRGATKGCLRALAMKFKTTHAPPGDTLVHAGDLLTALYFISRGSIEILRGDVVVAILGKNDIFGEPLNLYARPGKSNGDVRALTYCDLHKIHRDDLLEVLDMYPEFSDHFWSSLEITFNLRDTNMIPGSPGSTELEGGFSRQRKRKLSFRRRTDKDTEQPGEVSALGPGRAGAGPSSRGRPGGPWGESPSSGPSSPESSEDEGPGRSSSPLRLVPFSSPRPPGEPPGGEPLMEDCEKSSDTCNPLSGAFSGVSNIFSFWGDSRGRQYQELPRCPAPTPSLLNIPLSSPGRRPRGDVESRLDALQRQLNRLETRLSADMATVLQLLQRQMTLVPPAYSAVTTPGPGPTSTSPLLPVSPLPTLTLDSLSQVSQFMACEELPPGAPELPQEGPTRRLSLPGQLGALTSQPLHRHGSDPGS
Sequence of Cytochrome P450 1A2 (Homo sapiens) (P05177 whole entry, looked up): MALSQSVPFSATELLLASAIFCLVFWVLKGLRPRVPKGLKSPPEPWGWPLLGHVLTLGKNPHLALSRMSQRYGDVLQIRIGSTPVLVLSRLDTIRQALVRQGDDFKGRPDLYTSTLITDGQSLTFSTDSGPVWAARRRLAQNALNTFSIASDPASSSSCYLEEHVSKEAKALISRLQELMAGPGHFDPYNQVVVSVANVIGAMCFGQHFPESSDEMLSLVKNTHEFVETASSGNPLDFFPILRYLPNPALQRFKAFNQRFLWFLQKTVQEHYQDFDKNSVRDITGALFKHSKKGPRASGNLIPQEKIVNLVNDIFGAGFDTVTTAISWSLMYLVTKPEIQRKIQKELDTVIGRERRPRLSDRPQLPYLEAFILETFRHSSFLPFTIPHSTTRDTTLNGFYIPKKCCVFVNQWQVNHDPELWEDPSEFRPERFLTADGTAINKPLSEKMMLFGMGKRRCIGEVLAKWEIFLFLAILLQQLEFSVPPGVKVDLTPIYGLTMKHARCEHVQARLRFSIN
Sequence of Cytochrome P450 3A4 (Homo sapiens) (P08684 whole entry, looked up): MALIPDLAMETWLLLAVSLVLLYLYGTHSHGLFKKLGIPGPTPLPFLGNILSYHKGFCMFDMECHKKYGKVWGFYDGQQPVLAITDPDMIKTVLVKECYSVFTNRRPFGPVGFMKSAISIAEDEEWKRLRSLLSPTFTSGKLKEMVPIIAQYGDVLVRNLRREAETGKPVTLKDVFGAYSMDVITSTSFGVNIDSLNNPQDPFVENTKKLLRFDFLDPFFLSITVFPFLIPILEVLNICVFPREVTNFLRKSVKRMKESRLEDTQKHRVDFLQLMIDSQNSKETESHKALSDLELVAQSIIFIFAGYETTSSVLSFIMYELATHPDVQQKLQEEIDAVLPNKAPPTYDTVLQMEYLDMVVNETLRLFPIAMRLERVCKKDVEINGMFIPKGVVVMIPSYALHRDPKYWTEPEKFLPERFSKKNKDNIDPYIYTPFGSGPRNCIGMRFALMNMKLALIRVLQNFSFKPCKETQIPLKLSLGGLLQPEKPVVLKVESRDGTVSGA
Sequence of Cytochrome P450 2C9 (Homo sapiens) (P11712 whole entry, looked up): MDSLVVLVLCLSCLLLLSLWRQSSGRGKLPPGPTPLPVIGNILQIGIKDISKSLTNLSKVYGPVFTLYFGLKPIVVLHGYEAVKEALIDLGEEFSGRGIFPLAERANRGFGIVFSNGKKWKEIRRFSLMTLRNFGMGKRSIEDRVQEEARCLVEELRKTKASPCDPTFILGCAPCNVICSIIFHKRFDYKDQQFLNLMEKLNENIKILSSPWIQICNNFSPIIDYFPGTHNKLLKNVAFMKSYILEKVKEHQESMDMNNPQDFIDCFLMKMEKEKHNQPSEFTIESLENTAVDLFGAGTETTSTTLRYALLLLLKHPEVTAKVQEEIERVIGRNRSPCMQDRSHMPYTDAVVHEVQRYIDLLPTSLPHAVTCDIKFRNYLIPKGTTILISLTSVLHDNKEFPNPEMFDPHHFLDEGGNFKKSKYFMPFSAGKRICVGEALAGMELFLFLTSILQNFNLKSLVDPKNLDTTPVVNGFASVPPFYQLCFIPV

For `COC(=O)c1ccccc1C`, the Potency result in experiment [1], in experiment [2], in experiment [3] and in experiment [4] was “inactive” in each case.

As for `CC(CO)Oc1ccccc1` (configuration not stated), the Potency result in experiment [1], in experiment [2], in experiment [3] and in experiment [4] was “inactive” each time.

As to `COc1cc2nc(N3CCN(C(=O)c4ccco4)CC3)nc(N)c2cc1OC`, the activity change, negative = inhibition in experiment [1] was 1.12% [at 23.6 µM]; in experiment [2], 1.24% [at 23.6 µM]; in experiment [3], -1.36% [at 15.8 µM]; in experiment [4], 135% [at 23.6 µM].

`O=C(O)c1cc(-c2ccc(F)cc2F)ccc1O`: the Potency in experiment [1] was 24.5 µM (active). The Potency result in experiment [2], in experiment [3] and in experiment [4] was “inactive” each time.

Regarding `CCCCC/C=C\C/C=C\CCCCCCCC(=O)O`, the Potency is 35 µM (active) and 31.7 µM (active) in experiment [1]; 39.9 µM (active) in experiment [4]. In addition, the Potency result in experiment [2] and in experiment [3] was “inactive” throughout.

In the case of `OC[C@@H](O)[C@@H](O)CO`, the Potency entry in experiment [1], in experiment [2], in experiment [3] and in experiment [4] was “inactive” throughout.

Take `CCCC(=O)OCCc1ccccc1`: the Potency result in experiment [1], in experiment [2], in experiment [3] and in experiment [4] was “inactive” throughout.

For `CCO[Si](OCC)(OCC)OCC`, the Potency result in experiment [1], in experiment [3] and in experiment [4] was “inactive” each time.

As to `CCCC1CCC(=O)CC1`, the Potency result in experiment [1], in experiment [2], in experiment [3] and in experiment [4] was “inactive” each time.

Turning to `CC(C)OC(=O)C(O)(CC(=O)O)CC(=O)O`, the Potency in experiment [1] is 35.6 µM (active). The Potency entry in experiment [3] and in experiment [4] was “inactive” in each case.

Consider `[Cl][Pt-2]([Cl])([Cl])[Cl]`, for which the Potency was 25.3 µM (active) in experiment [1] and 35.7 µM (active) in experiment [2]. Further, in experiment [4], the Potency entry is “inactive”.

Regarding `NC[C@H]1O[C@H](O[C@H]2[C@H](O[C@@H]3O[C@H](CO)[C@@H](O)[C@H]3O)C(O)[C@H](N)C[C@@H]2N)[C@H](N)[C@@H](O)[C@@H]1O` (some centres not stated), the results for the activity change, negative = inhibition in experiment [1] and in experiment [3] were 2.46% [at 10.5 µM] and -0.219% [at 6.97 µM], respectively.

As for `Cc1ccc(O)c(O)c1`, the Potency result in experiment [1] and in experiment [3] was “inactive” throughout.

Take `CCC(C)(CCC(C)C)C(=O)[O][Sn]([CH3])([CH3])[O]C(=O)C(C)(CC)CCC(C)C` (configuration not stated): in experiment [1], the Potency was 25.2 µM (active). In experiment [3], the Potency result was “inactive”.
